Source: PubChem
Luc counter: counter-screen: inhibitors of Kinase-Glo firefly luciferase; AID 1379; Q27757; 200,000 compounds, 0.28% hits; Potency, µM (titrated, usually from 38.3 µM), for the others: at the top dose activity change, negative = inhibition, usual class: inhibitors; Kinase-Glo luciferase, ATP luminescence, 8 min; active means well fitted inhibition curve with a large enough effect; inconclusive means small, poorly fitted or top-dose-only effect; further: potency means the concentration at half of the fitted maximal effect; nearly all actives have a fitted effect of over 60% in size
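Luminescence was the read-out, taken after 8-minute incubation at ambient temperature. Luciferase turned over luciferin with 10 uM ATP in imidazole pH 7.2 buffer containing KCl, MgCl2, Tween 20 and BSA.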
Lamin A splicing: LMNA splicing modulation | Potency, µM (top dose mostly 46.1 µM), without a hit: at the highest dose ratio change, negative = inhibition, most hits filed as inhibitors | HeLa LMNA splicing GFP/RFP minigene ratio, 48 h | 200,000 compounds, 0.01% hits | AID 1487; active means well fitted inhibition curve with a large enough effect in the signal ratio, with a control signal flat, not every such curve was filed as active; inconclusive means small, poorly fitted or top-dose-only effect, or effect the other way, or a change in a side signal; the % refers to the signal ratio; further: potency means the concentration at half of the fitted maximal effect
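S3 HeLa cells stably expressing lamin A-EGFP splicing minigene plus DsRed2, 600 cells/well, 48 h compound exposure at 37C. Laser-scanning cytometry; analysed as GFP (500-530 nm)/RFP (575-640 nm) total intensity ratio; 0.5% DMSO vehicle.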
PNC assembly inh: perinucleolar compartment assembly inhibition; PC3M PTB-GFP, PNC prevalence imaging, 16 h; active compounds read low; activity change (PNC), negative = inhibition, % at 10 µM; 140,000 compounds, 3.1% hits; AID 2417;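 active means readout at or below -70, meaning at least 70% loss of cells showing the perinucleolar compartment, a nuclear body marking cancer cells; inconclusive means readout between -30 and a set limit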;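 further: plate controls were DMSO wells for no effect and camptothecin positive control wells for full effect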
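Read-out is percentage of cells bearing a perinucleolar compartment, from automated 20x imaging of fixed, Hoechst-stained PC3M PTB-GFP cells. Cells were seeded 4 h, then exposed 16 h to compound (23 nl of library stock) in duplicate plates.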
IMPase cell inh: membrane-permeable compound that blocks inositol monophosphatase | P97697 | CHO-M1 cells, IP1 accumulation, HTRF TR-FRET ratio | inhibition (IP1 accumulation), % at 46.1 µM | 120,000 tested, under 10 active | AID 901; active means well fitted curve in the direction sought with a large enough effect in the signal ratio, not every such curve was filed as active; inconclusive means small, poorly fitted or top-dose-only effect, or a change in a side signal; inactive means no such curve, though single readings can be large or run the other way; the % refers to the signal ratio;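 further: cells stimulated with carbachol in lithium chloride buffer; plate controls were DMSO basal wells for no effect and reference inhibitor wells for full effect; higher means more IMPase inhibition seen as more IP1 and lower FRET ratio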
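Measured: the HTRF emission ratio (665/620 nm) plus the 620 nm donor channel, each fitted to the Hill equation to give AC50. Cells were CHO-M1 given compounds up to 46 uM and a 30 min carbachol stimulation at 37C.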
HPGD inh: HPGD (human) dehydrogenase inhibition | Potency, µM, without a hit: at the top dose activity change, negative = inhibition, hits mostly inhibitors | 150,000 compounds, 4.3% hits | purified HPGD, NADH fluorescence kinetic, PGE2 substrate | P15428; further: potency means the concentration at half of the fitted maximal effect
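NADH formation kinetics: reaction with 30 uM PGE2 and 1 mM NAD+ (final), 20 nM enzyme, Tris-HCl pH 8 with Tween 20, after 15 min compound preincubation at room temperature. Fluorescence change, last versus first of five reads.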
ALDH1A1 inh: ALDH1A1 (human) enzyme inhibition | P00352 | Purified ALDH1A1, NADH fluorescence, propionaldehyde substrate | Potency, µM (doses to about 75.3 µM), without a hit: top-dose activity, negative = inhibition, usual class: inhibitors | 220,000 compounds, 7.3% hits;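 further: potency means the concentration at half of the fitted maximal effect; plate controls were no enzyme wells and a reference inhibitor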
Target sequence (P00352 whole entry, looked up): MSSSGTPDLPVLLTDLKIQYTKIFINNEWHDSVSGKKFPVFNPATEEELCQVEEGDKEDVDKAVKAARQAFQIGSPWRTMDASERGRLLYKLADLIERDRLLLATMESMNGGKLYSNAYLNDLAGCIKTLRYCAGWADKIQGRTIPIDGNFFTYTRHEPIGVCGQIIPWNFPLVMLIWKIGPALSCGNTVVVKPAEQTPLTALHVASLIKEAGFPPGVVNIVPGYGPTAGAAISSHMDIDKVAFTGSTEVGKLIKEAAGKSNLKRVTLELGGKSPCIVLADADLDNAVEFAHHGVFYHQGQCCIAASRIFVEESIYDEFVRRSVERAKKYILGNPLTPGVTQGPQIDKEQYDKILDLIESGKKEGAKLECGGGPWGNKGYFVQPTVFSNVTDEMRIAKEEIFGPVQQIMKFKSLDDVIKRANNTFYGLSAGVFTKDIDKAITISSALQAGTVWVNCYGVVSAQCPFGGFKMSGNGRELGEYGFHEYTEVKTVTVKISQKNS
* hit, by the source's call; u = inconclusive; x = no result shown; [ ] = remark or other dose. Only some compounds are listed: those with a hit (about 10% of all), similar ones and a draw of the others. Unless noted, the call rests on the fitted dose curve; in most records, active means well fitted inhibition curve with a large enough effect (not every such curve was filed as active); inconclusive means small, poorly fitted or top-dose-only effect, or another doubt; inactive means no such curve, though single readings can be large or run the other way. Unless noted, on the % scale 0 is the no-effect control and ±100 the full control effect.

SMILES	Luc counter	Lamin A splicing	PNC assembly inh	IMPase cell inh	HPGD inh	ALDH1A1 inh
Cc1nc(NC(=O)C2CC3CCCC(C2)C3=O)sc1C (centres undefined)	0.5%	8.2%	-122.4*	3.0	-7.2%	u
COc1ccc(OC)c(NC(=O)C2=C(C)C(=O)OC23CCCCCC3)c1	x	3.2%[46 µM]	x	x	x	x
Cc1ccc(-n2c3c(cc(C(=O)Nc4cccc(Cl)c4)c2=O)C(=O)CC(C)(C)C3)cc1	x	4.0%[46 µM]	x	x	x	x
CCOC(=O)c1nnn(-c2nonc2N)c1CN(CC)CC	-1.1%	7.0%	-26.4	u	-2.1%	-4.7%
COc1ccccc1C(=O)N1c2ccccc2C(C)(c2ccc(Cl)cc2)CC1(C)C (centres undefined)	x	x	x	-0.5	x	x
COC(=O)CN(c1ccc(OC)cc1OC)S(=O)(=O)c1ccccc1[N+](=O)[O-]	2.0%	12.8%[46 µM]	x	x	x	18.9µM*
Cn1cnnc1SCC(=O)c1cc2ccccc2oc1=O	-2.2%	u	-4.8	4.9	u	10µM*
COc1cc([N+](=O)[O-])ccc1NC(=O)Cn1ccsc1=N	x	x	x	x	x	8.91µM*
COc1cc(C(=O)NCc2ccc3[nH]c(C)cc3c2)cc(OC)c1OC	0.8%	x	x	x	x	2.0%
C=C(CCC12O[C@H](C(=O)O)[C@@](O)(C(=O)O)[C@](C(=O)O)(O1)[C@H](OC(=O)/C=C/[C@@H](C)C[C@@H](C)CC)[C@H]2O)[C@@H](OC(C)=O)[C@H](C)Cc1ccccc1	2.3%[39.9 µM]	x	x	x	-19.0%	0.5%
CCOc1cc(/C=C2\SC(=Nc3ccccc3)N(c3ccccc3)C2=O)ccc1OCC(=O)O	3.6%	u	-25.8	x	-5.3%	u
O=C(CSCc1ccccc1)N1CCN(C(=O)c2ccco2)CC1	-0.6%	-10.2%	-100.0*	0.5	-20.4%	u
c1ccc2c(c1)OCC(c1nnc3sc(-c4cnccn4)nn13)O2 (centres undefined)	-2.4%	13.3%	-21.5	-2.3	25.1µM*	8.91µM*
N[C@@H](CSS(=O)(=O)O)C(=O)O	1.5%	x	x	-3.4	28.2µM*	-1.4%
O=C(Cn1nnc(-c2ccccc2F)n1)Nc1ccc2c(c1)OCO2	12.3%	-1.6%	7.0	1.5	-12.9%	11.0%
Cc1ccc(S(=O)(=O)N2c3ccccc3CC2C)cc1 (centres undefined)	1.4%	u	x	x	x	-4.5%
S=C(Nc1ccc(N2CCOCC2)cc1)Nc1ccc2snnc2c1	-1.9%	u	x	x	x	25.1µM*
Cc1ccc(Sc2ccc(NC(=O)CCl)cc2)c(C)c1	-6.2%	-8.4%	-26.7	x	11.2µM*	-5.7%
CCN1CCN(Cc2c(O)ccc3c(=O)c(Oc4ccccc4C(C)C)c(C(F)(F)F)oc23)CC1	x	x	x	-2.3	x	x
NC(=O)CS(=O)(=O)c1nc2ccccc2n1CC(=O)N1CCCCC1	1.2%	-16.3%	26.6	-11.7	-1.4%	8.7%
COc1cc(NC(=O)Cn2nc(C(F)(F)F)c3c2CCC3)cc(OC)c1OC	x	x	x	-10.1	x	x
O=C(Nc1ccc(O)cc1C(=O)O)c1ccc2c(c1)C(=O)N(Cc1ccco1)C2=O	0.5%	1.5%	u	-5.7	-13.0%	5.62µM*
CCC(C)[C@@H](NC(=O)OC(C)(C)C)c1nnc(S(=O)(=O)Cc2cccc(C)c2)o1 (some centres undefined)	-4.7%	u	6.1	u	14.1µM*	-3.9%
COc1ccc(C)cc1NC(=O)CNc1ccc(C(C)=O)cc1	0.5%	-9.9%	-6.4	x	-13.8%	u
O=C(CC(c1ccccc1)c1cc(Br)ccc1O)NCCN1CCOCC1 (centres undefined)	0.9%	10.8%	-12.6	5.3	14.1µM*	-64.0%
Cc1cccc(-n2c(C)nc3cc(C(=O)NCCC4=CCCCC4)ccc32)c1	x	-16.7%[46 µM]	x	x	x	x
C(=C\CSc1nnnn1-c1ccccc1)/CSc1nnnn1-c1ccccc1	0.2%	u	u	9.1	u	0.1µM*
Cc1ccc2cccc(NC(=S)NC(=O)c3ccnn3C)c2n1	0.9%	-8.2%	-20.8	u	-2.4%	10µM*
Clc1cccc(Nc2c3c(nc4ncnn24)CCC3)c1	5.8%	-10.2%	u	3.8	15.8µM*	u
COc1cccc(-n2nnnc2SCC(=O)Nc2cccc(NC(C)=O)c2)c1	2.3%	u	-14.5	8.8	-21.1%	7.08µM*
